# Assay results published in the supplement of paper PMC11417369.
# ± gives the standard deviation of the averaged measurements. Whole data set: some 25,000 sequences, median “ln(normalized median fluorescence intensity)” near 7.9, cut for the highest 2% near 11. The list comes from a sample in which the highest values are over-represented; it also holds similar and randomly drawn sequences.
# Tested on: PfAP2-I AP2 domain 3 (GST-tagged)
# Assay: gcPBM binding intensity (ln(normalized median fluorescence intensity)); higher = stronger DNA binding
# Procedure, shortened: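 Probes on an Agilent 4 × 180k array were primer-extended, double-stranded and 36 bp long, taken from intergenic genomic regions, with negative controls added. GST-tagged P. falciparum DNA-binding domains from E. coli, about 25 μg on average, were applied to the array for 1 h in 1× PBS containing 1% milk, 0.2 mg/ml BSA, 0.5% salmon testes DNA and 0.03% Triton X-100. Binding intensity, obtained after Alexa488 anti-GST antibody detection and a 488 nm scan, is the highest Masliner-normalised natural-log median intensity across replicate spots of either probe orientation.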
row,Sequence,gcPBM binding intensity (ln)
1,TACAGATACAGATACACACACACACCGAAATAAATA [CACACA_site4865],7.84 ± 0.37
2,ATTAATGATTTTTGTTGTACATTATTAATTTACATT [XGTACX_site544],7.83 ± 0.46
3,TGTTATATGTTCAAATGTACAAATCATATACATGTT [XGTACX_site3192],7.5 ± 0.65
4,TTATTTTCTTTCTATGCACACGCACGTATTTGCCCA [CACACA_site9104],9.39 ± 0.16
5,TATATATATTTATGCACACAAAATATATTATATAAT [CACACA_site5955],9.86 ± 0.38
6,TATATCTATTTCAAATGTACTTATATGATTCTTATA [XGTACX_site6277],7.67 ± 0.2
7,CTATGCATTTATAGTGCATGTAAAATATAAGATAAT [TGCATGCA_site71],9.86 ± 0.085
8,ACTAGACAAAATATAATGCACACTATTATTTTTATT [CACACA_site2726],10.9 ± 0.65
9,AGACAATATCTTATTTGTACATATGTATTCCTCATA [XGTACX_site5757],7.88 ± 0.63
10,ATTTTTTTTTTTTTTTTGGGGGGGTATACTTTTAAA [CACACA_negctrl_site1020],11.6 ± 0.4
11,TAAATAATTTATAAGTGTACTATTATTGCACGAATA [XGTACX_site7715],11.1 ± 0.57
12,CATTTTATAAAAAGCACACATATAGTTATATGCACA [CACACA_site3691],10.7 ± 0.91
13,AAATCAAACTTTGGTGTGCACAAATATATACATATA [GTGCAC_site9986],10.545 ± 0.007
14,TTATACAGGACAATAGTGCACATAAATATATGTATA,11.2 ± 0.51
15,AGGTAAAAATGGTAAGTGCATTAATGATAAAAAATG,11.1 ± 0.18
16,TTTTTTATTTTGTGCACACACATAAAAATATAAATA [CACACA_site6497],11.01 ± 0.042
17,AATATAATTATATGTGGTACAGAAATAATATAAAAT [XGTACX_site2366],8.22 ± 0.52
18,TATGTTTACATATACGTGCACATGAATGTATACATT [GTGCAC_site9894],10.7 ± 0.29
19,AATATATTTTTATATTGTACAAAAGAAAAAAAATAT [XGTACX_site1689],8.05 ± 0.48
20,AAGGGTTATAAAAATTGTACTTTTTTTATTTTTTTT [XGTACX_site1313],7.72 ± 0.56
21,CATTTATATAAAGAATGTACACACAGAAATGCACAC [XGTACX_site4718],10.2 ± 0.2
22,AAATAAAATTATAATACATGCATACATACATATATA [TGCATGCA_site69],7.9 ± 0.54
23,TTTGAAATATATTTAGTGCATATATATTGATTATAA [GTGCAC_site9604],10.4 ± 0.34
24,TTATAAAAAATTTTAGTGCATATATGATTTATATAT [GTGCAC_site9831],10.1 ± 0.33

row,Sequence,gcPBM binding intensity (ln)
1,ATATATATATAGTGCACACTTAAGAATATAAAGAGG [CACACA_site1151],11.5 ± 0.3
2,ATTATTAATAATTGTGTGCACAAATATTTATATGCT,10.815 ± 0.007
3,TTAACGTAAAATATAGTGCATAGTATCATATTGATA [GTGCAC_site9527],9.5 ± 0.099
4,AATATACATAACAAGGTGCAAAAAATATTGTTCATA [GTGCAC_site9499],10.4 ± 0.26
5,AAATAAAGAATATAAATACACACTTAAATATATATT [CACACA_site4007],7.58 ± 0.61
6,TTTAATCATATGTTATATAATAAGCCCCCCCCCCAA [CACACA_negctrl_site486],11.1 ± 0.63
7,TTTGCGTAGAAATGTGTGCACTGATATTTATAATAA [GTGCAC_site9526],10.6 ± 0.035
8,ACAAAAAAAATAAGCACACATATATATATATATATA [CACACA_site816],9.38 ± 0.36
9,TTATTTTTCTTTATTGGTACACACGAAAAAAAAATT [XGTACX_site6482],8.03 ± 0.3
10,ATATTATTATAAACTTCACACATTTTATGGGTTTTT [CACACA_site4631],7.49 ± 0.61
11,TATCTTTTTACAATAGTGCATATGTTATCATTAATA [GTGCAC_site9489],9.54 ± 0.18
12,GTATATTTTATTTTATGTACATATTCATTTTTTATT [XGTACX_site561],8.3 ± 0.4
13,AAAAATAAAATATATACATGCATATACATATTATAT [TGCATGCA_site668],7.87 ± 0.45
14,ATGAATAAATGAACATGTACATATATATATATATTA [XGTACX_site5005],7.76 ± 0.47
15,TATATATATTAGTGTGCACACTTTTTATTTTTATCC [CACACA_site8506],9.33 ± 0.4
16,TTTTGTTATTTTTCAGTGCAATATGATAATAATATA,10.5 ± 0.46
17,TCTTTATATCATCTTTCTAAATATATATATATATAA [CACACA_negctrl_site77],7.84 ± 0.55
18,TTAAAATAAAGAAAATGTACATAAATAAAAATAAAG [XGTACX_site2280],8.35 ± 0.45
19,AGAAGAAAAGTAAAAAGTACATTATTCATGGCCTAT [XGTACX_site5601],7.46 ± 0.7
20,TTTTTTTTATGTATCACACATAATTTTTTATTATGA [CACACA_site5534],7.63 ± 0.68
21,TTTTTTTTTTTTGGTGCATGCACATTTTGTTTTTTT [TGCATGCA_site570],9.85 ± 0.014
22,ACGGAAAAAGAAAAGGTGCATATGGACACAATATAT,10.85 ± 0.099
23,TTATGTTCATTATATGCACACATATATATAAATGTA [CACACA_site8947],9.11 ± 0.071
